Type in all cases: functional
Test [1] deals with Solute carrier family 2, facilitated glucose transporter member 1 (Homo sapiens) (UniProt P11166). The experiment in a line: ST_JUDE_LEISH: Cytotoxicity at 2uM final concentration against transgenic Leishmania Mexicana promastigotes LmGLUT1 that are glucose transport deficient and complemented with the human glucose transporter GLUT1. Activity is measured by DNA content using SYBR green in vitro.

For test [2], the target named is Hexose transporter 1 (Plasmodium falciparum) (UniProt O97467). The experiment in a line: ST_JUDE_LEISH: Cytotoxicity at 2uM final concentration against transgenic Leishmania Mexicana promastigotes LmPfHT that are glucose transport deficient and complemented with the Plasmodium falciparum hexose transporter. Activity is measured by DNA content using SYBR green in vitro.

The target in test [3] is Glucose transporter (Leishmania mexicana) (UniProt O61059). As to the kind of experiment: ST_JUDE_LEISH: Cytotoxicity at 2uM final concentration against transgenic Leishmania Mexicana promastigotes LmGT2 that are glucose transport deficient and complemented with the L. Mexicana glucose transporter 2. Activity is measured by DNA content using SYBR green in vitro.

SMILES strings stand for the structures.

The term inhibition denotes the relative decrease from the control value, in per cent.

Chain of Solute carrier family 2, facilitated glucose transporter member 1 (Homo sapiens) (P11166 whole entry): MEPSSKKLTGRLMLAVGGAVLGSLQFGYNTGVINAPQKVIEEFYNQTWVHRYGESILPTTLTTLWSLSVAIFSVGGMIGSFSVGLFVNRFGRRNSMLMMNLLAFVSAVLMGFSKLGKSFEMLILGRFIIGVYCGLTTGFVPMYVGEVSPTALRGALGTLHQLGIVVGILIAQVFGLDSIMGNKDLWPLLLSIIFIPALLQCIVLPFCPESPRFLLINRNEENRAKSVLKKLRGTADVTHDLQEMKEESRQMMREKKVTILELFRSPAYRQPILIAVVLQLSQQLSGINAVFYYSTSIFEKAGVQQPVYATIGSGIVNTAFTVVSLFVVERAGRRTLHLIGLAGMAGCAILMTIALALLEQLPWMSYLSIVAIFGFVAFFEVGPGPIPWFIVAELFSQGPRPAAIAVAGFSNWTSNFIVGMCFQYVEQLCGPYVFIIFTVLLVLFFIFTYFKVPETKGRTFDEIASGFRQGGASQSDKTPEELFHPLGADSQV

Regarding `Cc1cc(NC2CCN(CC3CCCCC3)C2)nc(Nc2ccc(Br)cc2)n1` (centres undefined), the inhibition in test [1] was -0.39%; in test [2] it was 2.78%; in test [3] it was 0.66%.

As for `COc1ccc(Nc2nc(C)cc(NCc3ccc(-c4c(C)noc4C)cc3)n2)cc1`, the inhibition worked out at 17.4% in test [1], 13.9% in test [2] and 2.01% in test [3].

`O=S(=O)(NCCN1CCCC1)c1cccc(-c2cccc(CNCc3ccccc3)c2)c1`: the inhibition was 20% in test [1], 17.2% in test [2] and 11.7% in test [3].

Turning to `Cc1ccc(NC(=O)c2ccc(C(=O)NC3CCN(CC4CCCCC4)CC3)cc2)cc1`, the figures for the inhibition in test [1], in test [2] and in test [3] were 2.26%, 3.07% and 1.65%, respectively.

With `COc1ccc(-c2csc3ncnc(Cl)c23)cc1`, the inhibition is 5.44% in test [1], 5.72% in test [2] and 4.99% in test [3].

For `COc1ccc2c(ccc3c2ncc2c(=O)n(-c4ccccc4)[nH]c23)c1`, the figures for the inhibition in test [1], in test [2] and in test [3] were -1.88%, -1.2% and -0.76%, respectively.

In the case of `O=C(Nc1cccc(CN2CCCN(CC3CCCCC3)CC2)c1)c1ccc(Cl)c(Cl)c1`, the inhibition is 12.1% in test [1], 12.2% in test [2] and 10.5% in test [3].

Turning to `CC(C)CNCc1cccc(-c2cccc(CN(CCCN3CCN(C)CC3)C(=O)Nc3ccccc3)c2)c1`, the results for the inhibition in test [1], in test [2] and in test [3] were 0.02%, -1.73% and 0.33%, respectively.

For the compound `O=C(NC1CCCC1)c1ccc(N2CCC(NCc3cc4cc(Cl)ccc4[nH]3)CC2)cc1`, the inhibition amounted to 2.79% in test [1], 3.34% in test [2] and 2.98% in test [3].

`CCc1ccc(-c2nc3cc(NC(=O)c4ccc([N+](=O)[O-])o4)ccc3o2)cc1`: the inhibition in test [1] came to 1.01%; in test [2], 2.33%; in test [3], 0.78%.

With `NC(=O)c1ccsc1NC(=O)CNC(c1ccc(F)cc1)c1cccs1` (centres undefined), the inhibition in test [1] worked out at 2.48%; in test [2], 2.01%; in test [3], 2.8%.

Regarding `COc1cc(CNCCCCCCNCc2cc(OC)cc3ccccc23)c2ccccc2c1`, the results for the inhibition in test [1], in test [2] and in test [3] were 10.8%, 11.7% and 10.4%, respectively.

For `O=C(Cc1cccnc1)Nc1cccc(-c2cccc(-c3nc4cc(C(F)(F)F)ccc4[nH]3)c2)c1`, the values for the inhibition in test [1], in test [2] and in test [3] were 2.67%, 1.57% and 1.35%, respectively.

As to `Cc1[nH]c(C)c(-c2ccc(-c3ccc(Cl)cc3)nc2)c(=O)c1Br`, the results for the inhibition in test [1], in test [2] and in test [3] were -0.04%, -0.24% and -1.28%, respectively.

With `CCN(CCCN1CCCCC1)c1nccc(Nc2ccc(Cl)cc2)n1`, the results for the inhibition in test [1], in test [2] and in test [3] were 2.03%, 0.37% and 1.18%, respectively.

With `O=C(/C=C/c1ccc(Cl)c(Cl)c1)N1CCC(CCN2CCC(c3c[nH]c4cnccc34)CC2)CC1`, the inhibition is 16% in test [1], 11.9% in test [2] and 5.81% in test [3].

In the case of `Cc1onc(-c2c(Cl)cccc2Cl)c1C(=O)N1CCc2cc3nccc(N4CCN5CCC[C@H]5C4)c3cc21`, the inhibition in test [1] was 3.46%; in test [2], 4.46%; in test [3] it was 5.26%.

In the case of `COc1ccc(NC(=O)c2ccc(Br)c(C)c2)cc1N1CCN(Cc2ccccc2)CC1`, the values for the inhibition in test [1], in test [2] and in test [3] were 1.57%, 0.13% and -0.04%, respectively.

Regarding `O=C(C=Cc1ccc(Cl)c(Cl)c1)NCCCCCN1CCC(CCCNC(=O)C2CC2c2ccccc2)CC1` (centres undefined), the inhibition in test [1] is 1.26%; in test [2], 0.65%; in test [3], 1.16%.

On to `Cc1cc(N2CCCC2)nc(Nc2ccc(NC(=O)c3ccccc3C)cc2)n1`, for which the inhibition in test [1] was -1.05%; in test [2] it was 6.45%; in test [3], 0.46%.

On to `Cc1cc(C(=O)CN2C(=O)NC3(CCOc4ccccc43)C2=O)c(C)n1Cc1ccco1` (centres undefined), for which the inhibition in test [1] was found to be 5.85%; in test [2], 4.77%; in test [3], 3.86%.

Turning to `COC(=O)c1ccccc1COc1ccc(CC2(NC(=O)[C@H](Nc3ccc(C#N)c4ccccc34)C(C)(C)C)CCCC2)cc1`, the inhibition in test [1] is 4.44%; in test [2] it was 4.29%; in test [3] it was 2.22%.

Regarding `CN(C)CCCOc1ccc(CCNCc2cccc(Oc3ccc(Cl)cc3)c2)cc1`, the inhibition in test [1] is 14%; in test [2], 16.4%; in test [3], 13.7%.

For the compound `COc1cc(OC)c2c(C)cc(NCCCn3ccnc3)nc2c1`, the values for the inhibition in test [1], in test [2] and in test [3] were 2.59%, 3.68% and 0.88%, respectively.

Consider `Nc1ncc(-c2cccc(OCc3ccccc3)c2)cc1-c1nnc2ccc(Cl)nn12`, for which the values for the inhibition in test [1], in test [2] and in test [3] were 1.7%, 1.29% and 2.15%, respectively.

For `CCN1CCN(c2ccc(NC(=O)c3cc4c(C)nn(-c5ccccc5)c4s3)cc2C)CC1`, the values for the inhibition in test [1], in test [2] and in test [3] were 1.44%, 3.9% and -1.39%, respectively.

For the compound `CC1CN(c2ccc(NC(=O)c3cccs3)cc2)CCN1Cc1cccc(F)c1` (centres undefined), the inhibition is -0.49% in test [1], -0.85% in test [2] and 3.41% in test [3].

Take `CCCCCCCN1CC[C@@H](CCC(O)c2ccnc3ccc(OC)cc23)[C@@H](CC)C1` (some centres undefined): the inhibition was -0.47% in test [1], 0.63% in test [2] and 0.73% in test [3].

For `CCN(CCCN1CCCCC1)c1cc(C)nc(Nc2ccc(C)cc2Br)n1`, the figures for the inhibition in test [1], in test [2] and in test [3] were 4.17%, 4.38% and 4.15%, respectively.

On to `CCCN1CCN(CCNc2c3ccccc3nc3ccccc23)CC1`, for which the inhibition in test [1] was determined as 96.4%; in test [2], 97.2%; in test [3], 94.2%.

Regarding `Cc1cc2nc(-c3ccc(/C=C/C(=O)NCCc4ccccc4)cc3)[nH]c2cc1C`, the figures for the inhibition in test [1], in test [2] and in test [3] were 1.09%, 0.54% and 0.56%, respectively.

Consider `Cc1cc(C)c(S(=O)(=O)N2CCCCC(c3cccc(C(F)(F)F)c3)=N2)c(C)c1`, for which the inhibition stood at 1.84% in test [1], 1.41% in test [2] and 1.47% in test [3].

On to `FC(F)(F)c1ccc2[nH]c(-c3ccc(-c4ccc(CN5CCN(c6cnccn6)CC5)cc4)cc3)nc2c1`, for which the inhibition in test [1] turned out to be 12.9%; in test [2], 10.6%; in test [3], 7.09%.

In the case of `CCOc1cc(C(C)C)ccc1N1CCN(CCCCNC(=O)c2ccc(NC(=O)c3ccc(Cl)cc3)cc2)CC1`, the inhibition in test [1] came to 4.38%; in test [2], 2.39%; in test [3], 2.86%.

Turning to `O=[N+]([O-])c1ccccc1C=NN=c1c2c([nH]c3ccccc13)CCCC2`, the figures for the inhibition in test [1], in test [2] and in test [3] were 20.8%, 17.5% and 12%, respectively.

For `CC(C)CC(=O)Nc1cc(=O)[nH]c2nc(-c3ccccc3)nn12`, the results for the inhibition in test [1], in test [2] and in test [3] were 3.45%, 3.9% and 4.09%, respectively.

Take `Cc1nc(C)c(-c2ccc(Sc3ccc(Cl)cc3)cc2)c(O)c1Br`: the inhibition is -2.06% in test [1], -1.57% in test [2] and -1.9% in test [3].

Regarding `Cc1[nH]c(C)c(-c2ccc(OCc3cc(C(F)(F)F)cc(C(F)(F)F)c3)nc2)c(=O)c1Cl`, the inhibition in test [1] turned out to be 6.26%; in test [2], 9.78%; in test [3], 4.84%.

On to `Cc1cc(=O)c2cc(-c3ccc(OC(F)(F)F)cc3)ccc2[nH]1`, for which the figures for the inhibition in test [1], in test [2] and in test [3] were -2.2%, 0.49% and -0.86%, respectively.

Consider `Cc1cccc2nc(-c3cccc(-c4ccc(CN5CCN(CCO)CC5)cc4)c3)[nH]c12`, for which the inhibition in test [1] is 2.28%; in test [2], 0.97%; in test [3], -0.97%.

For `CCCc1cn2c3c(cc(C(=O)N[C@@H](Cc4ccccc4)[C@H](O)CNC4CCOCC4)cc13)N(CC)S(=O)(=O)CC2`, the inhibition in test [1] is 1.86%; in test [2], 2.35%; in test [3] it was 1.03%.

`CS(=O)(=O)CCOCc1ccc(-c2ccc3ncnc(Nc4ccc(OCc5cccc(F)c5)c(Cl)c4)c3c2)o1`: the values for the inhibition in test [1], in test [2] and in test [3] were 6%, 4.18% and 7%, respectively.

For `Clc1ccc2c(N3CCCNCC3)ccnc2c1`, the inhibition in test [1] came out at 1.53%; in test [2], 1.07%; in test [3] it was 4.48%.

Source of the values: ChEMBL document CHEMBL3433997, “St. Jude Leishmania screening dataset” (2016).
